Screening results (PubChem)
D3 antag = blocks the human D3 dopamine receptor. P35462. D3R cells, DiscoveRx beta-arrestin luminescence, antagonist mode; active compounds read low. max response, negative = inhibition, %. 2.5% of 360,000 active. AID 652054; in the data active = max response below about -50%; inconclusive = no clear call, values can overlap the other calls
Target sequence (P35462 whole entry, looked up): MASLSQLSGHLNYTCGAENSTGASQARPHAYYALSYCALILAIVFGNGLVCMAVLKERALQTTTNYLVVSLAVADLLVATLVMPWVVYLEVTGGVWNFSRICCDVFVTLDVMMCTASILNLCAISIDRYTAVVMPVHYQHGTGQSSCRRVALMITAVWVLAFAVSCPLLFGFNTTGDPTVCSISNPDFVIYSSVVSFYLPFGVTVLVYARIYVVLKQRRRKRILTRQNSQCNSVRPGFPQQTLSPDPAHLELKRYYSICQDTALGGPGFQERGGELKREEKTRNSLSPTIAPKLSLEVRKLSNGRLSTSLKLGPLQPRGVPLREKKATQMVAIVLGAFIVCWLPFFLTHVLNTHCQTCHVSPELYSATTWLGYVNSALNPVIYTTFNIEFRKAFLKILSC
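Cells expressing the human receptor were seeded at 1500 cells/well, incubated overnight at 37 degrees C in 5% CO2, then exposed to library compounds with dopamine controls for 90 minutes at 37 degrees C before luminescent detection.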
D3 ag = agonists of human D3 dopamine receptor. P35462. D3R DiscoveRx beta-arrestin cells, luminescence, 90 min. max activation, %. 0.58% of 410,000 active. AID 652048; in the data active = max activation above about 30%
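Agonist mode: compounds and dopamine controls were applied to plated cells for 90 min at 37 degrees C after an overnight attachment at 1500 cells/well. Luminescent read-out followed 30 - 60 minutes at room temperature with DiscoveRx detection reagent.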
GLP-1R agonist = agonists of human GLP-1 receptor | Potency, µM (series often up to 45.6 µM), actives largely listed as activators | AID 624172 | HEK293 GLP-1R CRE-luciferase, luminescence, 4-6 h; cells express a hypersensitive GLP-1R form | 0.007% of 380,000 active | P43220
GLP-1R inv ag = GLP-1 receptor (human) inverse agonism; Potency, µM (top dose mostly 38.3 µM), actives largely listed as inhibitors; AID 624417; HEK293 GLP-1R CRE-luciferase, luminescence, 24 h; GLP-1R form is constitutively active; 1.6% of 410,000 active; also: nearly all actives have a fitted effect of over 55% in size
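Inverse agonists were sought by their lowering of basal cAMP reporter luciferase output in HEK293 cells stably carrying constitutively active human GLP-1R, after 24 h compound treatment.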
Large screens that a line does not name were inactive; ! = not active in a repeat. In the library only some 4.3% were active in any assay of this set; here they are far more common. Unless noted, calls follow the shape of the dose curve; as a rule, active = well fitted curve in the direction sought with a large enough effect; inconclusive = small, poorly fitted or top-dose-only effect, or another doubt; inactive = no such curve, though single readings can be large; an effect the other way counts as inactive or inconclusive.

O=C(Nc1ccccc1Cc1ccccc1)c1oc2ccccc2c1COc1ccccc1	GLP-1R inv ag 4.5µM
COC(=O)CCSc1cc(NCCOC(C)=O)c([N+](=O)[O-])c2nonc12	none
COc1ccc(/C=C\C(=O)CC(O)(c2ccccc2)C(F)(F)F)cc1 (configuration not stated)	D3 antag -69.9, GLP-1R inv ag inconclusive
Cc1ccc(CCNC(=O)c2cc(C)nc3c2c(C)nn3-c2ccc(C)cc2)cc1	none (no result: D3 antag, GLP-1R agonist)
CO[C@@]1(NC(=O)C(C(=O)O)c2ccc(O)cc2)C(=O)N2C(C(=O)O)=C(CSc3nnnn3C)CO[C@@H]21 (some centres not stated)	none (no result: D3 antag, GLP-1R agonist, GLP-1R inv ag)
CCOC(=O)c1cccc(NC(=O)CSc2nc3cc4ccccc4cc3[nH]2)c1	none (no result: D3 antag, GLP-1R agonist)
O=C(CN1C(=O)NC2(CCCC2)C1=O)Nc1cccc(Cl)c1Cl	none
O=C(NCC1CCCO1)c1cccc2c1C(=O)c1ccc(N3CCC(Cc4ccccc4)CC3)cc1S2(=O)=O (configuration not stated)	D3 ag 49.7, GLP-1R inv ag inconclusive
CN(CC(=O)Nc1ccc(F)cc1)C(=O)COc1ccc(C(=O)c2ccccc2)cc1	GLP-1R inv ag 10µM
CC(C)(c1ccccc1)c1ccc(OCC(O)CN2CCCC2)cc1 (configuration not stated)	GLP-1R agonist inconclusive, GLP-1R inv ag inconclusive
CCN(CC)S(=O)(=O)c1cc(-c2nnc(-c3ccc(Br)cc3)o2)ccc1Cl	GLP-1R inv ag inconclusive
COc1ccc([C@H]2C[C@H](O)[C@@H](n3cc(-c4ccc(F)cc4)nn3)CN2C(=O)c2cccs2)cc1	D3 ag 71.0, GLP-1R inv ag inconclusive
CC1CCc2nc(NC(=O)Nc3ccc4c(c3)OCO4)sc2C1 (configuration not stated)	GLP-1R inv ag inconclusive
C[C@@H]1CC[C@@]2(OC1)O[C@H]1C[C@H]3[C@@H]4CC[C@H]5C[C@@H](O)CC[C@]5(C)[C@H]4CC(=O)[C@]3(C)[C@H]1[C@@H]2C	none (no result: D3 antag, GLP-1R agonist, GLP-1R inv ag)
O=C(Cc1cccs1)Nc1ccc(-c2nc3ccccc3[nH]2)cc1	GLP-1R inv ag 4.5µM
Cc1ccc(C(OCC(O)CNCc2ccc(F)cc2)c2ccccc2)cc1 (configuration not stated)	GLP-1R inv ag 5.62µM
Cc1ccc2ccc(C(Nc3ccccc3)c3ccc(C(C)C)cc3)c(O)c2n1 (configuration not stated)	GLP-1R inv ag 3.55µM (no result: GLP-1R agonist)
CCN(CC)Cc1cc(Nc2ccnc3cc(Cl)ccc23)ccc1O	GLP-1R inv ag 11µM!
Cc1c(F)cccc1NS(=O)(=O)c1cccs1	none (no result: D3 antag, GLP-1R agonist)
O=C(COc1ccc2c(c1)C(=O)CC1(CCCCC1)O2)NCc1ccccc1	GLP-1R inv ag 11µM
Cc1cccc(Oc2ccc(S(=O)(=O)N3CCCCC3)cc2NC(=O)C2=COCCO2)c1	GLP-1R inv ag 10µM
CC(C)(C)NC(=O)[C@H]1CC[C@H]2[C@@H]3CC=C4C=C(C(=O)O)CC[C@]4(C)[C@H]3CC[C@]12C	none (no result: D3 antag, GLP-1R agonist, GLP-1R inv ag)
Cc1cccc(NC(=O)C(=O)NCCc2csc(-c3ccc(C(F)(F)F)cc3)n2)c1C	none (no result: D3 antag, GLP-1R agonist)
CCOC(=O)c1c(S(=O)(=O)N2CCC(C(=O)NCc3cccc(C)c3)CC2)c(C)n(C)c1C	none (no result: D3 antag, GLP-1R agonist)
CN(C)S(=O)(=O)Oc1cccc(C(=O)Nc2cccc(Cl)c2)c1	D3 antag inconclusive, GLP-1R inv ag inconclusive
CCOC(=O)c1c(-c2ccc(C)o2)csc1NC(=O)CN1CCCCC1	GLP-1R inv ag inconclusive
Cc1ccc(C2=NN(C(=O)CCC(=O)O)C(c3cccc([N+](=O)[O-])c3)C2)cc1 (configuration not stated)	D3 antag -57.6
O=[N+]([O-])c1ccc(N/N=C/c2ccc(O)c(O)c2O)c(S(=O)(=O)N2CCOCC2)c1	none
C=CCc1cc(Cl)ccc1OCCNCCCOC	D3 antag -59, GLP-1R inv ag 4.5µM
CCCCC(=O)N(C)c1c(CC)nc2c(OCCC3CCCCC3)cccn12	D3 antag -71.1, GLP-1R inv ag inconclusive
CN(C)CCN(C(=O)c1cccc2ccccc12)c1nc2cc3c(cc2s1)OCO3	GLP-1R inv ag 10µM
COc1ccc(CNCCCSc2nnnn2-c2ccccc2)cc1	none (no result: D3 antag, GLP-1R agonist)
c1ccc(CNc2c3ccccc3nc3ccccc23)cc1	GLP-1R inv ag inconclusive
CC(=O)c1nc2ccccc2n1CCc1ccccc1	GLP-1R inv ag inconclusive
CCN1CCN(C(=O)/C=C/c2ccc(C(C)C)cc2)CC1	D3 antag inconclusive, GLP-1R inv ag inconclusive
COc1ccc(C(c2nnnn2C2CCCC2)N2CCC(C)CC2)c(OC)c1 (configuration not stated)	D3 antag inconclusive, GLP-1R inv ag 10µM
CC[C@]12c3[nH]c4cc(-c5ccco5)ccc4c3CCN1C(=O)[C@@H](CC(=O)NCCCOC)C[C@@H]2C(=O)N1CCN(C(=O)c2ccco2)CC1	D3 ag 43
COc1ccc(N2C(=O)C(CN3CCCCC3)C2c2ccccc2)cc1 (configuration not stated)	GLP-1R inv ag inconclusive
C[C@@H]1C[C@@H]2OC(=O)[C@]3(C)[C@H]2[C@@H](OC3(C)O)[C@]2(C)C(=O)C=C[C@H]12 (some centres not stated)	D3 antag -53
OC(CNCCc1ccccc1)COc1ccc(OCC(O)CNCCc2ccccc2)cc1 (configuration not stated)	D3 antag -51.6, GLP-1R inv ag inconclusive
Cc1ccc(C#CC[N+](C)(C)CC#Cc2ccccc2)cc1	none
CC1OC(CC(=O)O)CC2=C1C(=O)c1c(O)cccc1C2=O (configuration not stated)	D3 antag -94, GLP-1R inv ag inconclusive
O=C(CN(Cc1ccc(Cl)c(Cl)c1)S(=O)(=O)c1ccccc1)N/N=C\c1ccc2c(c1)OCO2	GLP-1R inv ag 2.24µM
COC(=O)c1cc(NC(=O)Nc2ccccc2)ccc1Cl	GLP-1R inv ag 10µM
O=C(O)C(=O)Nc1cccc(-c2nn[nH]n2)c1	none (no result: D3 antag, GLP-1R agonist, GLP-1R inv ag)
CN1CCCN(Cc2ccccc2C(F)(F)F)CC1	D3 antag -84
COc1ccc(C)cc1Nc1nc2c(S(=O)(=O)c3cc(C)ccc3C)nnn2c2ccsc12	none (no result: D3 antag, GLP-1R agonist)
COc1ccc(NC(=O)N2CCc3ccccc3C2)cc1	none
COc1ccc(NC(=O)C2CCN(c3cc(-c4ccccc4)nc4ncnn34)CC2)cc1OC	D3 ag 54.6
O=C(NCCCN1CCCC1)c1[nH]c(C(F)(F)F)nc1-c1ccccc1	none
CCc1nc2c(OCCC3CCCCC3)cccn2c1N(C)C(=O)CC(C)C	GLP-1R inv ag inconclusive
CC(C)CNS(=O)(=O)c1ccc(CCC(=O)Nc2cc(Cl)ccc2Oc2ccccc2)cc1	GLP-1R inv ag 13µM
CCOc1ccc(/C=N/NC(=O)Cc2csc(Nc3cccc(C(F)(F)F)c3)n2)cc1	D3 antag inconclusive, GLP-1R inv ag 2.24µM
CC(=O)N1c2ccc(S(=O)(=O)N(C)CC(=O)N(Cc3ccccc3)C(C)C)cc2CC1C (configuration not stated)	none (no result: D3 antag, GLP-1R agonist)
CCOC(=O)C1CCN(C(=O)Cn2c(-c3cccs3)cc3cc(Cl)ccc32)CC1	GLP-1R inv ag inconclusive (no result: D3 antag, GLP-1R agonist)
Cc1ccc(C(=O)C2CCNCC2)cc1	D3 antag -64.8
